From PubChem BioAssay AID686978 (National Center for Advancing Translational Sciences (NCATS), 2013)
Hit rate of the full screen: of about 420,000 compounds, about 64,000 (15%) were called active. Another 27% or so got no clear call; they are omitted. Only a sample is shown. Unmarked numbers belong to inactive results. Calls follow the shape of the dose curve; as a rule, active = well fitted inhibition curve with a large enough effect; inconclusive = small, poorly fitted or top-dose-only effect; inactive = flat fitted curve, though single readings scatter.

Assay: qHTS for Inhibitors of human tyrosyl-DNA phosphodiesterase 1 (TDP1): qHTS in cells in absence of CPT; also: nearly all actives have a fitted effect of over 55% in size
Conditions: DT40 Tdp1-/- hTDP1 cells, no CPT, ATP luminescence, 48 h; activity change, negative = growth inhibition: at 46.2 µM (top of the series)
Outline: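 Chicken DT40 Tdp1-/- cells complemented with human TDP1, screened without camptothecin (DMSO vehicle only), 400 cells/well. Compounds pin-transferred, cells incubated at 37 °C for at least 48 hr. Growth read as ATP-dependent luminescence (CellTiter-Glo, 30 min at RT).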
% is scaled to controls: 0 for no effect and ±100 for the full control effect; potency is read from the fitted curve at half-maximal effect.

| Compound | activity change, negative = growth inhibition [%] | Potency |
| --- | --- | --- |
| CC(=O)c1nn(-c2ccc(OC(F)(F)F)cc2)nc1Nc1ccccc1 | -20.1 | – |
| COc1ccc(CCNC(=O)CN(C)S(=O)(=O)c2ccc3nc(C)sc3c2)cc1OC | -11.5 | – |
| Cc1cc(C)c(NC(=O)CSc2nc3ccncc3[nH]2)c(C)c1 | -13.4 | – |
| Cc1cc([N+](=O)[O-])ccc1NC(=O)C1CCCO1 (stereo unspecified) | -7.79 | – |
| CN1CCC(OC(=O)COc2ccc(Cl)cc2Cl)CC1 | 0.589 | – |
| COc1cccc(Cn2c(=O)c(-c3ccccc3)nc3cnc(OC)nc32)c1 | -1.76 | – |
| Cc1ccc(C(=O)NC2CCN(C(=O)N3CCOCC3)CC2)cc1 | -6.61 | – |
| Cc1cccnc1NC(=O)CSc1nnc(COc2ccc(C(C)C)cc2)n1C | -9.74 | – |
| CCN(Cc1ccncc1)C(=O)c1cccc(S(=O)(=O)N2CCOCC2)c1 | -1.97 | – |
| O=S1(=O)CC(N2CCN(Cc3ccccc3F)CC2)CN1Cc1cn(Cc2cccc(C(F)(F)F)c2)nn1 (stereo unspecified) | – | 16.4 µM (active) |
| O=C1CCC(C(=O)Nc2ccc(OC(F)F)cc2)N1 (stereo unspecified) | -6.43 | – |
| O=C1CC(c2ccccc2)C(=O)N1c1cccc(O)c1 (stereo unspecified) | -3.05 | – |
| COc1cc(OC)cc(-c2nnc(SCC(=O)Nc3ccc(C(=O)O)cc3)s2)c1 | -25.9 | – |
| O=C(CCNC(=O)Cn1ccc2ccccc2c1=O)NCCC1=CCCCC1 | -1.25 | – |
| O=C(Nc1ccncc1)c1cc2ccccc2o1 | – | 8.2 µM (active) |
| CCN(CC)C(=O)CCC(=O)Nc1ccc(C(=O)OC)cc1 | 1.08 | – |
| Cc1cc(C)nc(SCC(=O)c2ccc(Cl)cc2)n1 | -20.5 | – |
| COc1ccccc1N1CCN(CC(=O)NCCc2ccc(S(N)(=O)=O)cc2)CC1 | -1.08 | – |
| Cc1ccc(-n2c(SCC(=O)Nc3ccc4c(c3)OCO4)nnc2-c2ccoc2C)cc1 | -24.3 | – |
| Cc1cc(C)c2oc(C(=O)Nc3ccc(S(=O)(=O)Nc4nccc(C)n4)cc3)cc(=O)c2c1 | -26 | – |
| CCOC(=O)N1CCN(C(=O)CSc2nc(=O)n3cccc(C)c3n2)CC1 | 13.5 | – |
| COc1cc(-c2cc3n(C)c(C)c(CCC(=O)Nc4ccc(F)cc4)c(=O)n3n2)cc(OC)c1OC | -24 | – |
| COc1ccc(-n2nnnc2SCC(=O)Nc2ccccc2)cc1 | -28.3 | – |
| CCC(C)C(CO)NC(=O)/C=C/[C@H]1O[C@@H](n2cnc3c(NC(=O)c4ccccc4)ncnc32)[C@H](O)[C@@H]1O (stereo partly specified) | 9.97 | – |
| Cc1ccc(/C([O-])=C(/C(=S)NCc2ccco2)[n+]2ccccc2)cc1[N+](=O)[O-] | -13.8 | – |
| CCCCC(O)(CCCC)C(=O)NN(C(=O)CCl)c1ccccc1 | – | 20.6 µM (active) |

| Compound | activity change, negative = growth inhibition [%] | Potency |
| --- | --- | --- |
| COC(=O)COc1ccc(C2NC(=O)NC(C)=C2C(=O)NCc2ccccc2)cc1OC (stereo unspecified) | 7.11 | – |
| COCC1CCCCN1C(=O)c1cc(COc2ccc(C)c(C)c2)on1 (stereo unspecified) | – | 20.6 µM (active) |
| COc1ccc(NC(=O)C2CCC(CNS(=O)(=O)c3csc(C(N)=O)c3)CC2)cc1OC (stereo unspecified) | 18.6 | – |
| CN(CC(=O)NC1CCCCC1)S(=O)(=O)c1ccc(Br)s1 | -32.5 | – |
| O=C1CCc2cc(S(=O)(=O)N3CCC(C(=O)NCc4ccccc4Cl)CC3)ccc2N1 | -4.74 | – |
| COc1ccccc1NC(=O)CCC(=O)OC(C)C(=O)c1ccccc1 (stereo unspecified) | 10.1 | – |
| CCCCc1ccc(S(N)(=O)=O)cc1 | 4.03 | – |
| CCN(CC(=O)Nc1c(F)cccc1F)C(=O)c1ccc(-c2ccc(C(C)=O)cc2)o1 | -4.02 | – |
| C=C(C)C1CC=C(C)/C(=N/NC(=O)CCCNc2cccc(C)c2)C1 (stereo unspecified) | 6.81 | – |
| C=CCn1c2ccccc2c2nnc(SC(CC)C(=O)Nc3nc(C)c(C(=O)OCC)s3)nc21 (stereo unspecified) | – | 8.2 µM (active) |
| CCOC(=O)N1CCN(C(=O)CNC(=O)Cc2ccc(Cl)cc2)CC1 | -16.7 | – |
| N#C/C(=C(/O)COc1cccc2ccccc12)c1nc2ccccc2[nH]1 | -9.31 | – |
| Cc1ccc2nc(N(CCN(C)C)C(=O)C3=COCCO3)sc2c1 | 14.5 | – |
| CN(C(=O)CSc1nnc(-c2ccc(C(C)(C)C)cc2)n1C)C1CCS(=O)(=O)C1 (stereo unspecified) | -18.3 | – |
| CC1CCc2sc(C(=O)N/N=C/C3CCCCC3)cc2C1 (stereo unspecified) | -4.82 | – |
| CC1CCN(c2ccc3c(c2)S(=O)(=O)c2cc(C(=O)O)ccc2C3=O)CC1 | -0.649 | – |
| O=C(CN1C(=O)CSC1=O)N1CCCC(Nc2ccc(F)cc2)C1 (stereo unspecified) | -4.21 | – |
| CCOC(=O)c1c(C)[nH]c(CCC(=O)NCCCN2CCN(c3cc(C)ccc3C)CC2)c1C | – | 4.61 µM (active) |
| COc1ccc(-c2ccc3[nH]c4c(c3c2)CCN2C[C@H]3[C@H](C)ON(C)[C@H]3C[C@@H]42)cc1 | – | 20.6 µM (active) |
| Cc1ccc(-c2c(N)nc3ncccn23)cc1 | 6.62 | – |
| O=C1CC(c2ccccc2)CC(O)=C1C=NCCN1CCOCC1 (stereo unspecified) | -12.5 | – |
| COc1ccc2c(c1)C(=C(C#N)C#N)C(=O)N2CCc1ccccc1 | – | 14.6 µM (active) |
| CCCCC1S/C(=N/N=C/c2cccs2)NC1=O (stereo unspecified) | – | 18.4 µM (active) |
| CCOc1cc(C2C(C(=O)OC)=CN(C3CCCC3)C=C2C(=O)OC)cc(Br)c1O | -11.2 | – |
| CN(C)CCN(C(=O)CN1C(=O)c2ccccc2C1=O)c1nc2cc3c(cc2s1)OCCO3 | 3.41 | – |
